Results published in ChEMBL document CHEMBL3988442, “University of Dundee, Small-Polar-MMV Screening Library” (2021).
Hit rate of the full screen: of about 85,000 compounds, about 440 (0.52%) showed an effect of 50% or more. The list comes from a sample in which strong results are over-represented; it also holds similar structures and randomly drawn compounds.

Experiment: In vitro enzyme assay to detect hydrolysis of chlorophenol red-beta-D-[…] directly proportional to the number of Toxoplasma stably expressing beta-galactosidase
Assay type: functional, organism-based, Toxoplasma gondii
Design: scale not given: in the data most compounds retested in dose-response had high values

Structure (SMILES) | Percent Effect (50 µM) [%] | Percent Effect (10 µM) [%]
CCCc1nc(C(=O)NCCc2cccnc2)cs1 | -0.1814 | –
CC(NS(=O)(=O)N(C)C)c1ccccc1 (configuration not stated) | -35.13 | –
Cc1c(S(=O)(=O)NC2CC2)cc2c(C)cc(=O)n3c2c1CCC3 | – | 69.29
CCN1CC2(CC1=O)CN(Cc1cnn(C)c1)CCN(C(=O)C(C)C)C2.O=C(O)C(F)(F)F (configuration not stated) | – | -2.705
CCc1ccc(NC(=O)C(C)Nc2cccc3c2OCCO3)cc1 (configuration not stated) | – | 82.59
N#Cc1c(Cl)nsc1NCc1cccnc1OCC(F)(F)F | – | 25.91
OC(CNC1CCSCC1)c1cccc(OCc2ccccc2)c1 (configuration not stated) | – | 40.53
COCC(C)(CCO)NCc1c(C)noc1C (configuration not stated) | -23.44 | –
Cc1cc(C)nc(NC(=O)c2ccncc2)c1 | 31.27 | –
CCC(OCCO)c1ccccc1 (configuration not stated) | -3.537 | –
CCn1c(SCC(N)=O)nnc1C(C)NC(=O)c1ccc(Cl)cc1 (configuration not stated) | – | 74.14
CC(=O)Nc1ncc(Br)s1 | 8.521 | –
COc1ccc(Cl)cc1C(=O)NCc1cnn(C)c1C | – | -4.944
Cc1cnn(-c2cncc(C(N)=O)c2)c1 | – | 0.2718
Cc1[nH]/c(=N\C(=O)c2csc(NC3CCCC3)n2)sc1C | – | 89.34
CCc1nc(C2CCCN2CC(=O)NCCc2ccsc2)no1 (configuration not stated) | – | 89.95
CC(C)C1=NOC2(CCN(Cc3c[nH]c4ccccc34)CC2)C1 | – | 33.52
CC(C)N(CC(N)=O)CC(=O)NCCc1cccs1 | 12.36 | –
Cc1cccc(OCCc2noc(C3CNC3)n2)c1 | 82.99 | –
O=C(NCCN1CCOCC1)c1cc(-c2ccc(Cl)s2)[nH]n1 | – | 52.66
O=c1cc(-c2cc(O)cc(CCC3CCCCN3)c2)cc[nH]1 (configuration not stated) | – | 0.1729
Cc1nn(C)c2c(=O)n(Cc3ccc(Cl)cc3)nnc12 | – | 71.45
CCN1C[C@H]2CCN(C(=O)NC)CC[C@H]2S1(=O)=O | – | 59.16
N#CCC1COc2ccccc2O1 (configuration not stated) | -13.18 | –
Cc1cc(NC(=O)NCc2cccnc2OC2CCCC2)n(C)n1 | – | -3.087

Structure (SMILES) | Percent Effect (50 µM) [%] | Percent Effect (10 µM) [%]
NCc1ccc(CN2CCCCC2)cc1 | 0.9541 | –
O=C(NCc1ccnc(NC2CC2)c1)C1CCCCC1 | 17 | –
CCC(=O)N(c1ccc(Cl)cc1)C1C=CS(=O)(=O)C1 (configuration not stated) | -0.8656 | –
O=S(=O)(NCC1(O)CCOc2ccccc21)c1ccc(Br)s1 (configuration not stated) | – | 53.2
Cn1nnc2c1C(COCC1CC1)CN(C(=O)Cc1cccs1)C2 (configuration not stated) | – | 56.28
Cn1cc(CN)c(C(F)(F)F)n1 | 98.21 | –
NC1CCN(CC2CC2)CC1 | 2.288 | –
Cc1cc(C(=O)NCC(C)C)nn1C | – | 9.135
O=C(c1ccc(COc2ccc(Cl)cc2)o1)N1N=CCC1(O)C(F)(F)F (configuration not stated) | – | 95.68
CN(C)C(=O)C1CCN(Cc2ccccc2F)CC1 | -0.8921 | –
CNc1ncc2c(n1)CN(C1CCCC1)C2=O | – | 52.32
Cc1c(S(=O)(=O)N2CCC(N)CC2)cnn1C | -0.6017 | –
CN1CCC(NC(=O)c2ccc3ncccc3c2)C1=O (configuration not stated) | 1.515 | –
Cc1nn(C)c2c(=O)n(C(C)C)c(NCCc3ccccc3)nc12 | – | 81.01
CC(=O)Nc1nc(-c2ccccc2)c[nH]1 | – | -10.01
COC(=O)c1cnc2c(c(C)nn2C)c1OC | – | 68.54
CC(C)C(O)CCNS(=O)(=O)c1ccccc1 (configuration not stated) | 62.33 | –
CC(=O)Nc1ncc(S(=O)(=O)N2CCOCC2)s1 | – | -6.42
Cl.NC(CC1CCCC1)c1ccccc1 (configuration not stated) | – | -47.66
Cc1nc(C)c(C(=O)N2CCCC3(CCOC3)C2)s1 (configuration not stated) | -1.962 | –
O=C(NCC(O)C1CCCCC1)[C@@H](O)c1ccccc1 (some centres not stated) | -2.815 | –
CCn1nc(C)c2nc(C(C)C)nc(NCCCn3ccnc3)c21 | – | 76.16
COc1cccc(NC(=O)CN2CCCNCC2)c1 | -7.679 | –
COCC1CCN(Cc2ccc(NC(C)=O)cc2)C1 (configuration not stated) | -11.02 | –
CN(CCOc1ccc(Cl)cc1)CCC(N)=O | -5.352 | –

Structure (SMILES) | Percent Effect (50 µM) [%] | Percent Effect (10 µM) [%]
Cc1ncc(CNC(C)(C)CO)c2cc(C(=O)c3ccc(Br)cc3)oc12 | – | 20.02
CCCOc1ccc(Cl)cc1NC(=O)NCCC(=O)N(C)C | – | 15.25
NCC(O)c1cccc2ccccc12 (configuration not stated) | 36.71 | –
CSCc1nnc(SCC(=O)NC2(C#N)CCCC2)o1 | 9.959 | –
CNCc1ccc(N(C)C)nc1 | -20.16 | –
CC(CNC(=O)c1cncc(Br)c1)N1CCCC1 (configuration not stated) | 12.86 | –
COc1cc(Br)ccc1CCCNC(=O)C(C)O (configuration not stated) | 0.2477 | –
Cc1nn(C)c2c(=O)n(Cc3ccc(F)cc3)nnc12 | – | 62.42
O=C(COc1ccc2c(c1)CCC2)NCc1ccco1 | – | 52.59
CCOc1ccc(CN2C(=O)CC(C)(C)C2=O)nc1 | – | 15.64
NCCC(=O)N1CCCC1Cc1cccc(F)c1 (configuration not stated) | -2.968 | –
O=C(CSc1nnc[nH]1)NCc1ccc(Br)c(F)c1 | -12.01 | –
Cc1cccnc1[C@]1(O)CC[C@H]2CN(Cc3cccc(Cl)c3Cl)C[C@H]21.O=C(O)CC(O)(CC(=O)O)C(=O)O | – | 10.13
Cc1nnc(CNC(=O)Nc2ccc(F)cc2)o1 | -6.078 | –
CC(=O)Nc1nc2c(s1)CCCC2 | -6.719 | –
Cc1[nH]c2ccccc2c1-c1ccnc(NCCN2CCOCC2)n1 | – | -5.812
COc1ccc(N2CCCN(CC(=O)N3CCNC(=O)C3)CC2)cc1 | – | -0.2401
O=C(Nc1ccncc1)NC1CCN(c2ccccc2OC(F)F)C1 (configuration not stated) | – | 74.41
COc1c(C)cnc(CN(C)C2CCN(C3CCOCC3)CC2)c1C | – | 16.07
Cn1nc(CNC(=O)C2CC2)cc1C1CC1 | – | -6.984
O=C(CC1CCCC1)N1C[C@H](OCc2ccncc2)[C@H]2OCCC[C@H]21.O=C(O)C(F)(F)F | – | -2.876
CN(C)CCCN(CCC#N)C(=O)c1ccccn1 | 5.806 | –
CCC(N)C(=O)N1CCN(c2ccncc2Cl)CC1 (configuration not stated) | 0.3763 | –
NC(=O)CC1CCCCN1c1ccc(C(F)(F)F)cn1 (configuration not stated) | -10.18 | –
CNCCCNS(=O)(=O)c1ccc(Br)c(C(C)=O)c1 | 7.594 | –

Structure (SMILES) | Percent Effect (50 µM) [%] | Percent Effect (10 µM) [%]
CCOCCCNc1nc2c(s1)c(C)nn2C | – | -0.8738
NC(=O)C(Cc1ccccc1)NS(=O)(=O)Cc1ccccc1F (configuration not stated) | – | -5.639
CC(=O)c1c(C)cccc1NCC(=O)N(C)C | -19.59 | –
CC(NC(=O)NCCOc1ccc(Cl)cc1)c1nncn1C (configuration not stated) | – | 2.548
COCC(=O)N1CCN(CCC(C)C)CC1 | 7.319 | –
CCC(CNC(=O)c1ccoc1)N1CCCC1 (configuration not stated) | 9.191 | –
CC(=O)NCCCc1nc2ccccc2n1C | -0.2926 | –
COc1ccc(CC(C)(C#N)NC(C)=O)cc1OC (configuration not stated) | 14.61 | –
N#Cc1ccc(CN2CCNC(=O)C2c2cccs2)cc1 (configuration not stated) | – | 7.265
c1cc(-c2cnccn2)cc(-c2ccn(CCCN3CCCCC3)n2)c1 | – | -3.188
CC(NC(=O)c1ccc(Cl)cc1)c1nnc(SCC(N)=O)n1C (configuration not stated) | – | 10.17
OC[C@@H]1CCCN1c1nccc(-c2c[nH]nc2-c2ccncc2)n1 | – | -24.25
COc1csc(-c2cc(N)[nH]n2)c1 | 7.911 | –
CSc1cccc(F)c1CN | 2.771 | –
CCc1noc(CC)c1CNC(=O)Nc1cccc([S+](C)[O-])c1 (configuration not stated) | – | 5.882
CC(NC(=O)c1ccc(Br)cc1)C(=O)N1CCOCC1 (configuration not stated) | -8.67 | –
CNCC(=O)Nc1cc(Cl)ccc1OC | -3.261 | –
CCC(=O)N1CCCN(C(=O)C(N)C(C)(C)C)CC1 (configuration not stated) | 9.824 | –
CC(N)C1(N2CCOCC2)CCCC1 (configuration not stated) | -11.55 | –
CC(=O)C1CN(C(=O)OC(C)(C)C)CCO1 (configuration not stated) | -6.486 | –
Cc1cc(NC(=O)C(C)C)n(-c2nc(C)c(C)c(=O)[nH]2)n1 | – | 91.77
CCCn1ncc(-c2ccnc(NC3CCSC3)n2)c1C (configuration not stated) | – | 16.2
Cc1c[nH]nc1C1CCN(C(=O)C2CCOCC2)C1 (configuration not stated) | – | 9.496
CC1(C)CCN(C(=O)Nc2ccsc2)CCS1(=O)=O | 14.26 | –
OCCN1CCN(c2ccc3nnnn3n2)CC1 | 0.916 | –

Structure (SMILES) | Percent Effect (50 µM) [%] | Percent Effect (10 µM) [%]
CCNC(=O)c1cc2ccc(OC)cc2[nH]1 | -0.6946 | –
CC(=O)c1ccc(C(=O)NCCCOC(C)c2ccccc2)s1 (configuration not stated) | – | -2.061
CCc1cc(NCc2cccnc2)n2nccc2n1 | 3.949 | –
Cc1noc(NC(=O)c2ccc(F)cc2)n1 | – | -4.949
O=C1COCC(Cc2ccccc2)N1 (configuration not stated) | -23.94 | –
O=C(c1cnccn1)N1CCC(CN2CCOCC2)CC1 | – | 17.94
CC(C)=CCN1CCN(CCO)CC1CCO (configuration not stated) | 22.16 | –
COCCNc1nnc(-c2ccccn2)s1 | – | 14.66
Cl.NCCC(=O)Nc1ccc(-c2ccccc2)cc1 | – | 10.41
COc1ccccc1CC1CCCN(C(=O)c2nccnc2N)C1 (configuration not stated) | – | -6.18
c1cc(-c2nn3c(CN4CCOCC4)nnc3s2)ccn1 | – | 60.13
CC(=O)Nc1ncc(S(=O)(=O)N2CCCC(C)C2)s1 (configuration not stated) | – | -8.14
O=C(c1ccc(O)nc1)N1CCN(C(=O)c2ccc(F)c(F)c2)CC1 | – | 5.066
CCC(C)NCCOC (configuration not stated) | -11.32 | –
O=C(NCc1ccc2c(c1)OCO2)Nc1nccs1 | -9.702 | –
CNC(=O)CN1CCCC(CO)(CCCOC)C1 (configuration not stated) | 5.203 | –
Cc1nc2ccc(C(=O)N3CC(O)C3)cc2nc1C | -4.584 | –
CC(C)CC(=O)N1CC[C@H]2N(C)CC[C@@]2(C(=O)Nc2cccnc2)CC1.O=C(O)C(F)(F)F.O=C(O)C(F)(F)F | – | 6.738
O=C1c2ccc(F)cc2C(=O)N1Cc1ccccn1 | -3.473 | –
CN(C)C(=O)CNC(CC(F)(F)F)c1ccc(F)cc1 (configuration not stated) | – | 4.779
Cc1noc(C)c1C(=O)NC1CCN(CC2CC2)CC1 | -0.3877 | –
CN(C)c1cc(CNC(=O)c2nccnc2N)ccn1 | 58.76 | –
